The record followed here is PubChem BioAssay (NCI).

This is part of a sample that, as a whole, favours compounds with a hit. Of some 79,000 tested, about 15% had one in any assay. Activity calls are given as the source filed them. No stated cut-off is given here; in the data, active means growth inhibition above about 70%; inactive means the rest.

The nature of this test: NCI Yeast Anticancer Drug Screen. Data for the sgs1 mgt1 strain (AID 161).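 Further: 0% = growth of cultures given vehicle only.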 The note with it: S. cerevisiae sgs1 mgt1 strain, active compounds read high. On the procedure:
Growth inhibition of yeast strains with defined genetic alterations is measured as a screen for potential anti-cancer activity. Selected strains with alterations in DNA damage repair or cell cycle control were exposed to compounds and growth inhibition was measured relative to vehicle treated controls. The strain used in this assay is sgs1 mgt1

Where [1] appears, read: at 5.0 µM (retest, dose inferred, filed as 0.5).
[2] abbreviates: at 50.0 µM (retest, dose inferred, filed as 5.0).

For `S=C(N/N=C1\C=Cc2ccccc2C1)N/N=C1\C=Cc2ccccc2C1`, the growth inhibition under setting [1] is -7% (inactive), the growth inhibition under setting [2] was 45% (inactive) and the growth inhibition (at 50.0 µM) is 41.7% (inactive).
The corresponding values for `CCCCN(CCCC)CCC(O)(c1ccc(OC)c2ccccc12)C(O)(CCN(CCCC)CCCC)c1ccc(OC)c2ccccc12` (configuration not stated) are 60% (inactive), 99% (active) and 99.6% (active).
The corresponding values for `CC(C)(C)c1ccc(OC(=O)Nc2ccc(Cl)cc2[N+](=O)[O-])c(Br)c1` are 3% (inactive), 37% (inactive) and 68.5% (inactive).
The corresponding values for `C1CCC(OC2CCCCO2)OC1` (configuration not stated) are -11% (inactive), 56% (inactive) and 62.1% (inactive).
Consider `CNC(=O)OC(C)CN1c2ccccc2Sc2ccccc21` (configuration not stated), for which the growth inhibition reads like this: under setting [1], 5% (inactive); under setting [2], 96% (active); (at 50.0 µM) 93.1% (active).
`CSc1cc(C(=O)O)nc(N)n1`: the growth inhibition was 5% (inactive) under setting [1], -1% (inactive) under setting [2] and -21.6% (inactive) (at 50.0 µM).
Regarding `C/C=c1/[nH]c(=O)/c(=C\c2ccccc2)[nH]c1=O`, the growth inhibition is -2% (inactive) under setting [1], 2% (inactive) under setting [2] and -5.45% (inactive) (at 50.0 µM).
Take `CSC(SC)(C(=O)O)c1cc(-c2c(Cl)cccc2Cl)no1`: the growth inhibition under setting [1] was 7% (inactive), the growth inhibition under setting [2] is 48% (inactive) and the growth inhibition (at 50.0 µM) was 95.5% (active).
The like results for `O=c1oc2cc(N=Cc3ccc4c(c3)OCO4)ccc2c2ccccc12` were, in that order, -7% (inactive), 4% (inactive) and 0.25% (inactive).
The corresponding values for `COC(CCC[N+](C)(C)C)CC[N+](C)(C)C` (configuration not stated) are -7% (inactive), 78% (active) and 97.8% (active).
With `CN(C)N=Nc1ccc(Cl)c2ncccc12`, the growth inhibition by setting is: under setting [1], 0% (inactive); under setting [2], 2% (inactive); (at 50.0 µM) -2.45% (inactive).
As for `CC(/C=C/c1cccs1)=N\C(=S)NC(N)=S`, the growth inhibition reads like this: under setting [1], 1% (inactive); under setting [2], 12% (inactive); (at 50.0 µM) 26.7% (inactive).
`CN(C)c1ccc(/C=N/N=C(\C#N)[S][Sn]([Cl])([c]2ccccc2)[c]2ccccc2)cc1`: the growth inhibition was 98% (active) under setting [1], 96% (active) under setting [2] and 97.5% (active) (at 50.0 µM).
The corresponding values for `CC1CCN(CCC(=O)c2cccc(O)c2)CC1` are 2% (inactive), 48% (inactive) and 29.8% (inactive).
